Measured values from PubChem BioAssay (Tox21).
Results filed as inconclusive are left out. Entries that show only a call come without a potency. The source made the active and inactive calls. Unless noted, the call rests on the fitted dose curve; in most records, active means well fitted curve in the direction sought with a large enough effect in the repeat runs; inconclusive means weak or mixed curves; inactive means no such curve, though single readings can be large; an effect the other way counts as inactive or inconclusive.

How the values were obtained:
[1] = qHTS assay to identify aromatase inhibitors - cell viability counter screen (AID 743084);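 further: cells stimulated with testosterone during compound exposure; nearly all actives have a fitted effect of over 55% in size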; further: potency means the concentration at half of the fitted maximal effect
[2] = qHTS assay to identify small molecule that activate the aryl hydrocarbon receptor (AhR) signaling pathway - cell viability counter screen (AID 743086);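 further: HepG2 liver cells carrying the AhR DRE luciferase reporter; series mostly up to about 70 µM; nearly all actives have a fitted effect of over 45% in size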
In short: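 HepG2-AhR-luc (HG2L7.5c1) cells, 4000/well, were preincubated 5 h at 37C, exposed to compound in qHTS format for 24 hr at 37C, then given CellTiter-Fluor for 30 min; viability was read as fluorescence in the reporter wells.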

[3] = biological target: Peroxisome proliferator-activated receptor gamma (Homo sapiens) (UniProt P37231); assay: qHTS assay to identify small molecule agonists of the peroxisome proliferator-activated receptor gamma (PPARg) signaling pathway (AID 743094; active means well fitted activation curve with a large enough effect in the signal ratio in the repeat runs, not every such curve was filed as active; the % refers to the signal ratio)
In short: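 Fluorescence-based beta-lactamase readout in HEK293H PPARg UAS-bla cells after 17 h compound exposure (37C) and 1 h B/G FRET substrate incubation at room temperature.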

[4] = qHTS assay to identify small molecule antagonists of the peroxisome proliferator-activated receptor gamma (PPARg) signaling pathway - cell viability counter screen (AID 743194); further: nearly all actives have a fitted effect of over 55% in size
In short: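 PPARg-UAS-bla HEK293H cells were plated, rested 5 h at 37 C, then treated with compounds plus rosiglitazone (50 nM final) for 17 h at 37 C; viability was then read by CellTiter-Glo luminescence after 30 min at room temperature.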

[5] = qHTS assay for small molecule agonists of the antioxidant response element (ARE) signaling pathway (AID 743202; active means well fitted activation curve with a large enough effect in the signal ratio in the repeat runs, not every such curve was filed as active; the % refers to the signal ratio)
In short: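 Steps: seed ARE-bla HepG2 cells (2,000/well); incubate 5 h at 37 C; add compounds by pin tool; incubate 16 h at 37 C; add FRET substrate; read fluorescence after 2 h at RT.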

[6] = qHTS assay for small molecule agonists of the antioxidant response element (ARE) signaling pathway - cell viability counter screen (AID 743203; calls by dose curve; further: nearly all actives have a fitted effect of over 55% in size)
In short: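 Parallel cytotoxicity read-out for the ARE-bla screen: HepG2 reporter cells, 16 hrs with compounds, then CellTiter-Glo luminescence.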

[7] = qHTS assay for small molecule activators of the heat shock response signaling pathway - cell viability counter screen (AID 743209); further: nearly all actives have a fitted effect of over 50% in size
In short: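 To flag cytotoxic compounds, HSE-bla HeLa cells plated at 1500 cells/well were dosed for 5 h at 37 C, followed by the reporter FRET read and then CellTiter-Glo, with luminescence recorded 30 min after reagent addition.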

[8] = qHTS assay for small molecule activators of the heat shock response signaling pathway (AID 743210; active means well fitted activation curve with a large enough effect in the signal ratio in the repeat runs, with a control signal flat, not every such curve was filed as active; the % refers to the signal ratio;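 further: HeLa cells with beta-lactamase reporter driven by heat shock elements; series mostly up to about 63 µM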)
In short: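 Activation of heat shock element-controlled beta-lactamase expression is measured in HeLa cells by LiveBLAzer FRET fluorescence, with compound exposure lasting 5 h at 37 C and substrate loading 2.5 h at room temperature.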

[9] = qHTS assay to identify small molecule agonists of the peroxisome proliferator-activated receptor delta (PPARd) signaling pathway - cell viability counter screen (AID 743211); further: nearly all actives have a fitted effect of over 55% in size
In short: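 PPARd-bla HEK293H cells (UAS-beta-lactamase reporter) were treated with compounds for 17 h at 37 C. Viability was then read in the same wells by CellTiter-Glo luminescence after 30 min at room temperature.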

[10] = biological target: Peroxisome proliferator-activated receptor delta (Homo sapiens) (UniProt Q03181); assay: qHTS assay to identify small molecule agonists of the peroxisome proliferator-activated receptor delta (PPARd) signaling pathway (AID 743212; calls by dose curve)
In short: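 Cells expressing a UAS-driven beta-lactamase reporter (PPARd-bla HEK293H) were given test compounds after a 5 h settle and kept at 37 C. Reporter activity was then measured as FRET fluorescence using LiveBLAzer B/G substrate.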

[11] = qHTS assay to identify small molecule antagonists of the peroxisome proliferator-activated receptor delta (PPARd) signaling pathway - cell viability counter screen (AID 743213); further: nearly all actives have a fitted effect of over 50% in size
In short: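 PPARd-bla HEK293H cells (3000/well) got compound plus 300 nM L165041 agonist for 17 h at 37 C. Viability in the same wells came from CellTiter-Glo luminescence after 30 min at room temperature.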

[12] = biological target: Bile acid receptor (Homo sapiens) (UniProt Q96RI1); assay: qHTS assay to identify small molecule antagonists of the farnesoid-X-receptor (FXR) signaling pathway (AID 743217; active means well fitted inhibition curve with a large enough effect in the signal ratio in the repeat runs, not every such curve was filed as active; the % refers to the signal ratio)
In short: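 Quantitative HTS, beta-lactamase reporter format: FXR-UAS-bla HEK 293T cells co-treated 16 h at 37 °C with compounds and 50 uM final chenodeoxycholic acid, then read by B/G FRET fluorescence.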

[13] = qHTS assay to identify small molecule agonists of the farnesoid-X-receptor (FXR) signaling pathway - cell viability counter screen (AID 743218); further: nearly all actives have a fitted effect of over 45% in size
In short: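 Same-well cytotoxicity check on FXR-UAS-bla HEK 293T cells: 5 h attachment, 16 h compound at 37 C, CellTiter-Glo luminescence read at room temperature after 30 min.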

[14] = biological target: Bile acid receptor (Homo sapiens) (UniProt Q96RI1); assay: qHTS assay to identify small molecule agonists of the farnesoid-X-receptor (FXR) signaling pathway (AID 743220; active means well fitted activation curve with a large enough effect in the signal ratio in the repeat runs, not every such curve was filed as active; the % refers to the signal ratio)
In short: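 FXR-UAS-bla HEK 293T cells carrying a UAS-driven beta-lactamase reporter were plated for 5 h at 37C/5% CO2, then exposed to DMSO-dissolved Tox21 10K compounds for 16 h at 37C. A LiveBLAzer B/G FRET substrate was loaded for 2 h at room temperature before fluorescence reading.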

[15] = qHTS assay to identify small molecule antagonists of the farnesoid-X-receptor (FXR) signaling pathway - cell viability counter screen (AID 743221; active means well fitted cell-killing curve with a large enough effect in the repeat runs, not every such curve was filed as active; further: nearly all actives have a fitted effect of over 50% in size)
In short: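 FXR-UAS-bla HEK 293T cells were treated with test compounds plus chenodeoxycholic acid (50 uM final) for 16 h at 37 C. Cell viability in the same wells was then read as CellTiter-Glo luminescence after 30 min at room temperature.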

[16] = biological target: Vitamin D3 receptor (Homo sapiens) (UniProt P11473); assay: qHTS assay to identify small molecule agonists of the vitamin D receptor (VDR) signaling pathway (AID 743222; calls by dose curve)
In short: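 Using LiveBLAzer B/G FRET detection, agonism was scored in VDR-bla cells exposed overnight (16 h, 37C) to DMSO-dissolved compounds; substrate incubation was 2 h at room temperature.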

[17] = biological target: Vitamin D3 receptor (Homo sapiens) (UniProt P11473); assay: qHTS assay to identify small molecule antagonists of the vitamin D receptor (VDR) signaling pathway (AID 743223; active means well fitted inhibition curve with a large enough effect in the signal ratio in the repeat runs, not every such curve was filed as active; the % refers to the signal ratio)
In short: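 VDR-bla cells were plated, incubated 4 h at 37C, then given compound and 1alpha,25-dihydroxyvitamin D3 (3 nM final). After 16 h at 37C, LiveBLAzer B/G FRET substrate was added for 2 h at room temperature and fluorescence read.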

[18] = biological target: Peroxisome proliferator-activated receptor gamma (Homo sapiens) (UniProt P37231); assay: qHTS assay to identify small molecule antagonists of the peroxisome proliferator-activated receptor gamma (PPARg) signaling pathway (AID 743191; calls by dose curve; further: series mostly up to about 63 µM; nearly all actives have a fitted effect of over 30% in size)
In short: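 GeneBLAzer PPARg UAS-bla HEK293H cells carrying a UAS-driven beta-lactamase reporter were plated at 3000 cells/well, preincubated 5 h at 37C, then given compound for 17 h at 37C; LiveBLAzer B/G FRET substrate was read after 1 h at room temperature.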

[19] = biological target: Peroxisome proliferator-activated receptor delta (Homo sapiens) (UniProt Q03181); assay: qHTS assay to identify small molecule antagonists of the peroxisome proliferator-activated receptor delta (PPARd) signaling pathway (AID 743215; active means well fitted inhibition curve with a large enough effect in the signal ratio in the repeat runs, not every such curve was filed as active; the % refers to the signal ratio;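 further: cells stimulated with agonist L165041 at 300 nM final during compound exposure; series mostly up to about 62 µM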)
In short: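 Screen format: qHTS, antagonist mode. HEK293H PPARd-bla cells received compound and 300 nM L165041 (final), 17 h, 37 C. Beta-lactamase detected via FRET substrate fluorescence, 2 h, room temperature.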

[20] = biological target: Aryl hydrocarbon receptor (Homo sapiens) (UniProt P35869); assay: qHTS assay to identify small molecule that activate the aryl hydrocarbon receptor (AhR) signaling pathway (AID 743085);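 further: HG2L7.5c1 human HepG2 liver cells with stably integrated DRE-driven firefly reporter; series mostly up to about 70 µM; nearly all actives have a fitted effect of over 15% in size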
In short: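 HepG2 cells (HG2L7.5c1) stably carrying a firefly luciferase reporter driven by 20 dioxin responsive elements were exposed to compound for 24 h at 37C after a 5 h settling period; luminescence rise (ONE-Glo) indicated activation.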

Chain of Vitamin D3 receptor (Homo sapiens) (P11473 whole entry, looked up): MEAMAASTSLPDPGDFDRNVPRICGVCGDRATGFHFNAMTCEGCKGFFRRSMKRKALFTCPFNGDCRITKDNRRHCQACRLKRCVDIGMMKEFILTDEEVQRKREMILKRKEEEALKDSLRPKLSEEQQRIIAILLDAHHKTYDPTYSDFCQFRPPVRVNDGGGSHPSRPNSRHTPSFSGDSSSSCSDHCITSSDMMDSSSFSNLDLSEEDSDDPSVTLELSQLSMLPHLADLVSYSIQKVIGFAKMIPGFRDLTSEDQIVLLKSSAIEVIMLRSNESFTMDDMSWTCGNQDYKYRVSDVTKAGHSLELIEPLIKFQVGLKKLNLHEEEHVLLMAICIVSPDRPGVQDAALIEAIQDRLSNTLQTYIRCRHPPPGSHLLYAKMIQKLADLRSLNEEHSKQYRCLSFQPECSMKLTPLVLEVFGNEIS
Chain of Peroxisome proliferator-activated receptor delta (Homo sapiens) (Q03181 whole entry, looked up): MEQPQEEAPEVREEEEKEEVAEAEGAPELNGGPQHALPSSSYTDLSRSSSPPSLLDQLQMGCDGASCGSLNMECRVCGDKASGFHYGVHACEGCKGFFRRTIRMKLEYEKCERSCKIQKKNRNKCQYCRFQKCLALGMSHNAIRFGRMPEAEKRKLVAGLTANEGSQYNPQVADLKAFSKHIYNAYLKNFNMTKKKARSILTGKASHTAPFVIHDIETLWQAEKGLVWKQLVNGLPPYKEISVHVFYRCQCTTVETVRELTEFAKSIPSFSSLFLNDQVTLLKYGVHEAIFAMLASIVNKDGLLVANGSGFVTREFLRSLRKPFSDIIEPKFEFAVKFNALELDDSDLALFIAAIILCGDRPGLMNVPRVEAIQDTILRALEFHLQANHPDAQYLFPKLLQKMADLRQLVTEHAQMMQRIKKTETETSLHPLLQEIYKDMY
Chain of Aryl hydrocarbon receptor (Homo sapiens) (P35869 whole entry, looked up): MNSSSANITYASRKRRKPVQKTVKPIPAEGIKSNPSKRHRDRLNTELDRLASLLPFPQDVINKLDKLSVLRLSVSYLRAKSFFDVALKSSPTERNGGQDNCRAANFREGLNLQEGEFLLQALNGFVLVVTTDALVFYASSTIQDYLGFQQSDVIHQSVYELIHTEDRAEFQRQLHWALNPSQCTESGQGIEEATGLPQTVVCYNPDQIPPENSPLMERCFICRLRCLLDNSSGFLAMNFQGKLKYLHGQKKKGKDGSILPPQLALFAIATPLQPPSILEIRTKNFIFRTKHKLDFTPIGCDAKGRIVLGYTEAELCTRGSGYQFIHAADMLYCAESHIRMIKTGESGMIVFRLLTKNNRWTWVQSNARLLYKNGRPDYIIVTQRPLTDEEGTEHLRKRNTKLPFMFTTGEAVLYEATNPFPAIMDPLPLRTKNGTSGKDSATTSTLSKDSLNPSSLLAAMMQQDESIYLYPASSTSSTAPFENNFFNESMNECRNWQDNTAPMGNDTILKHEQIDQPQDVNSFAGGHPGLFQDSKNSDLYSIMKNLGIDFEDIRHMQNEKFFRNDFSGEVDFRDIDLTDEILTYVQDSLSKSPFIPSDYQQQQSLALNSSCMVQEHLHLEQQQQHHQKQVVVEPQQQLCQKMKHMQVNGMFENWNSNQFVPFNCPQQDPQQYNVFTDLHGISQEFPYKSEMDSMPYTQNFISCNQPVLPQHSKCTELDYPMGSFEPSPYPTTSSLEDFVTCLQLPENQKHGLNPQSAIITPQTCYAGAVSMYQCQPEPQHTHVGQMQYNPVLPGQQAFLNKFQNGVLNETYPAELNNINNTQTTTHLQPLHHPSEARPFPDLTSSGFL
Chain of Bile acid receptor (Homo sapiens) (Q96RI1 whole entry, looked up): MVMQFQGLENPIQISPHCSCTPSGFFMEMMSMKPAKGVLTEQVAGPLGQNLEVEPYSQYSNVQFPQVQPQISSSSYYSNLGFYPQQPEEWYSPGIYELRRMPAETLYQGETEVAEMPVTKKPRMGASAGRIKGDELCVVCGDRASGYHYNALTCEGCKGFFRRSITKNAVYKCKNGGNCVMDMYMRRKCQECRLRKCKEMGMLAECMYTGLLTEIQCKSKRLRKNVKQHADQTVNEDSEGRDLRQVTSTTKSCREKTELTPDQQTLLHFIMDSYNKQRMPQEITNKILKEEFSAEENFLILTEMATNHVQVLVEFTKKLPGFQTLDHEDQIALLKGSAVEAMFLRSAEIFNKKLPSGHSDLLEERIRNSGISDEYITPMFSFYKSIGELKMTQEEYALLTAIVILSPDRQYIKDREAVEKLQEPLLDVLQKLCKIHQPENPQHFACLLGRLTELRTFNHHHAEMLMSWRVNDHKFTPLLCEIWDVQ
Chain of Peroxisome proliferator-activated receptor gamma (Homo sapiens) (P37231 whole entry, looked up): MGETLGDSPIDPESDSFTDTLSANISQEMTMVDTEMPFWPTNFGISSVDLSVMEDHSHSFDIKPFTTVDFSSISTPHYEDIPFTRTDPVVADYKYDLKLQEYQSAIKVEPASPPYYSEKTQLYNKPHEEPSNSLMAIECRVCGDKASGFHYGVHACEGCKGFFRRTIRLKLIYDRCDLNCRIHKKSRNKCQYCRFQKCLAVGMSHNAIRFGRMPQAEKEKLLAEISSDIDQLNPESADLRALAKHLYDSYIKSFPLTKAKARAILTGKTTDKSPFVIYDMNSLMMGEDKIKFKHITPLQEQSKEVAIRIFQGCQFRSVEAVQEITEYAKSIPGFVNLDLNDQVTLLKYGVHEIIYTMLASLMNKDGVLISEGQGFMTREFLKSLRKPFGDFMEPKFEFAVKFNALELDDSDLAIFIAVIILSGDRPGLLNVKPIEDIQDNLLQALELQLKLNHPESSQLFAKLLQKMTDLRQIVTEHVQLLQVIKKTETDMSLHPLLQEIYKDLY

Row | Structure (SMILES) | Potency [1] | Potency [2] | Potency [3] | Potency [4] | Potency [5] | Potency [6] | outcome [7] | outcome [8] | Potency [9] | Potency [10] | Potency [11] | outcome [12] | Potency [13] | outcome [14] | Potency [15] | outcome [16] | outcome [17] | Potency [18] | outcome [19] | Potency [20]
1 | CC(C)=CCC/C(C)=C/C=N/O | inactive | inactive | inactive | inactive | inactive | inactive | inactive | inactive | inactive | inactive | inactive | inactive | inactive | inactive | inactive | inactive | inactive |  |  | 
2 | Cc1cccc(C)c1NC(=O)CN1CCCC1 | inactive | inactive | inactive | inactive | inactive | inactive | inactive | inactive | inactive |  | inactive |  | inactive |  | inactive | inactive |  | inactive |  | 
3 | CCOc1cc(OCC)c(C(C)=O)cc1OCC | 26.8 µM (active) | inactive | inactive |  |  | inactive | inactive |  | inactive | inactive | inactive | inactive | inactive | inactive | inactive | inactive | inactive | inactive | inactive | 
4 | Nc1ccc(-c2ccc(F)cc2)cc1 | inactive | inactive | inactive | inactive |  | inactive | inactive | inactive |  | inactive | inactive | inactive |  | inactive |  | inactive |  | inactive |  | 
5 | CC(CCl)OC(C)CCl (stereo not drawn) | inactive | inactive | inactive | inactive | inactive | inactive | inactive | inactive | inactive | inactive | inactive |  | inactive |  |  |  |  | inactive |  | 
6 | Nc1ccc(F)cc1F | inactive | inactive | inactive | inactive | inactive | inactive | inactive | inactive | inactive | inactive | inactive |  | inactive |  |  | inactive | inactive | inactive |  | 
7 | C(/C=C/C=C/Nc1ccccc1)=Nc1ccccc1 | inactive | inactive | inactive | inactive |  | inactive | inactive | inactive | inactive |  | inactive | inactive | inactive | inactive | inactive | inactive | inactive |  | inactive | 
8 | CC(=O)c1cccnc1 | inactive | inactive | inactive |  |  | inactive | inactive |  | inactive | inactive | inactive |  | inactive |  | inactive | inactive |  |  | inactive | 
9 | O=C(O)CNc1ccccc1 | inactive | inactive | inactive | inactive | inactive | inactive |  | inactive | inactive | inactive |  |  | inactive | inactive |  | inactive | inactive | inactive |  | 
10 | COc1cccc([C@H](O)C2CCN(CCc3ccc(F)cc3)CC2)c1OC | inactive |  |  | inactive |  |  | inactive | inactive | inactive | inactive |  | inactive | inactive | inactive | inactive | inactive |  | inactive | inactive | inactive
11 | C/C=C1\[C@H]2C=C(C)C[C@]1(N)c1ccc(=O)[nH]c1C2 | inactive | inactive | inactive | inactive | inactive | inactive | inactive | inactive | inactive | inactive | inactive | inactive | inactive | inactive | inactive |  |  | inactive | inactive | 
12 | COC(=O)Cc1cccc2ccccc12 | inactive |  | inactive |  | inactive | inactive | inactive | inactive | inactive | inactive | inactive |  | inactive |  | inactive | inactive | inactive |  |  | inactive
13 | FC(F)(Cl)C(F)(Cl)Cl | inactive | inactive | inactive |  | inactive | inactive | inactive | inactive | inactive | inactive | inactive |  |  |  | inactive | inactive | inactive | inactive |  | 
14 | C1=COCCC1 | inactive | inactive | inactive | inactive | inactive | inactive | inactive | inactive | inactive | inactive | inactive | inactive | inactive | inactive | inactive | inactive | inactive | inactive |  | 
15 | O=C(N[C@@H](Cc1ccccc1)[C@@H](O)C(=O)N1C[C@@H](O)[C@@H](O)C1)c1cc2cc(Cl)ccc2[nH]1 | inactive |  | inactive | inactive |  | inactive |  |  | inactive |  |  |  | inactive |  | inactive | inactive | inactive |  |  | inactive
16 | CCOc1ccc2c(c1)C(C)CC(C)(C)N2 (stereo not drawn) | inactive | inactive | inactive | inactive | inactive | inactive | inactive | inactive | inactive | inactive | inactive | inactive | inactive | inactive | inactive | inactive | inactive | inactive | inactive | 
17 | O=[N+]([O-])c1ccccc1CCO | inactive | inactive | inactive | inactive |  | inactive | inactive | inactive | inactive | inactive | inactive |  | inactive |  | inactive | inactive | inactive | inactive | inactive | 
18 | CCC(C)C1N=C(C)C(C)S1 (stereo not drawn) |  | inactive |  | inactive | inactive | inactive | inactive | inactive | inactive | inactive | inactive |  | inactive |  | inactive |  |  |  |  | 
